Dicer inh = blocks human Dicer maturation of pre-miR-21 | z-score at 25 µM | cat-ELCCA pre-miR-21 Dicer processing, chemiluminescence; hits give high values | Q9UPY3 | actives 6% (n = 47,000); in the data active = z-score above about 3, passing the limit was not always enough;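 also: plate controls were vehicle for no effect and no enzyme for full effect; higher signal means more uncleaved substrate so more Dicer inhibition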
Active calls of the source: *. Many of the other results were omitted from the sample, so hits are more common in it than they were.

Results for CN(C)c1ccc(NC2CC(=O)N(c3ccccc3)C2=O)cc1 (stereo unspecified) ?
Dicer inh: -2.8

What do the screens show for `Cc1c(NC(=O)Nc2ccccc2)sc2nc(-c3ccc(Cl)cc3)nn12`?
Dicer inh: -2.3

How did Cc1ccc(C(=O)O)c2c1N[C@H](c1cccc(Cl)c1)C1CC=CC21 (stereo partly specified) do in these assays?
Dicer inh: -1.7

What do the screens show for `CSc1sc(C(=O)NN)cc1S(=O)(=O)C(C)C`?
Dicer inh: -1.5

Results for Cc1ccc2nc(NCCO)[nH]c2c1 ?
Dicer inh: 1.3

What do the screens show for `CC1=CC(C)(C)Nc2ccc(OC(=O)c3ccccc3Br)cc21`?
Dicer inh: 4*

Results for COc1ccc(-c2cc(-c3cccs3)[nH]c(=S)c2C#N)cc1 ?
Dicer inh: 1.1

Results for O=[N+]([O-])c1ccc(N2CCCCCCC2)cc1 ?
Dicer inh: 1.5

How did CCOC(=O)c1c(C)n(-c2ccccc2)c2ccc(O)cc12 do in these assays?
Dicer inh: 1.5

Results for COc1ccc(C2/C(=C(\O)c3ccc(F)cc3)C(=O)C(=O)N2c2nnc(C)s2)cc1OC (stereo unspecified) ?
Dicer inh: 1.7

What do the screens show for `CCCOc1ccccc1C1C(C(=O)OCC2CCCO2)=C(C)NC2=C1C(=O)CCC2` (stereo unspecified)?
Dicer inh: 7

Results for Cc1ccc(S(=O)(=O)NCc2cccnc2)c(C)c1 ?
Dicer inh: 1.2

Results for N#C/C(=C\C=C\c1ccccc1)C(N)=S ?
Dicer inh: -1.9

What do the screens show for `O=C(CCc1ccc(O)cc1)NNC(=S)NCCc1ccccc1`?
Dicer inh: -0.71

How did CCCC(=O)Oc1ccc2c(=O)c(Oc3ccc(OC)cc3)coc2c1 do in these assays?
Dicer inh: 0.81

How did O=C1c2cccc3c(N4CCCC4)ccc(c23)C(=O)N1c1ccccc1 do in these assays?
Dicer inh: 2

How did COC(=O)C(C)(C)S(=O)(=O)c1ccc(C(F)(F)F)cn1 do in these assays?
Dicer inh: -0.28

Results for COc1ccc(NC(=O)c2c(NC(=O)c3ccco3)sc3c2CCC3)cc1 ?
Dicer inh: 3.3*

How did CCOC(=O)c1cnc2c(c(C)nn2C)c1Sc1cccc(Cl)c1 do in these assays?
Dicer inh: -3.6

What do the screens show for `CN1c2ccccc2C(C)(C)C12C=Cc1cc(O)ccc1O2` (stereo unspecified)?
Dicer inh: 15*

Results for O=c1cc(-c2ccccc2)nc2cc(-c3ccccc3)[nH]n12 ?
Dicer inh: 0.61

How did C=C(c1ccccc1)c1ccc(OC)cc1 do in these assays?
Dicer inh: 0.46

What do the screens show for `NC(=S)N/N=C/c1c(Sc2ccc(Cl)cc2)nc2sccn12`?
Dicer inh: 0.34

Results for CCOC(=O)/C(C#N)=C/Nc1cc(C(=O)OC)ccc1C ?
Dicer inh: 0.09

Results for O=C1CC(c2nc3ccccc3n2CCc2ccccc2)CN1c1ccccc1 (stereo unspecified) ?
Dicer inh: 4.3*

Results for O=c1[nH]cnc2c1cnn2-c1ccccc1 ?
Dicer inh: 3.6*

What do the screens show for `Cc1ccc(-c2nc(/N=C/N(C)C)sc2C)cc1Cl`?
Dicer inh: -0.43

How did Cn1c(-c2ccc(F)cc2)cnc1NCc1cccc(Br)c1 do in these assays?
Dicer inh: 2.8

How did Cc1cc(SCC2=NNC(=O)C2)c(C)cc1Cl do in these assays?
Dicer inh: -0.62

How did CCCCC1(CNc2ccc(C)c([N+](=O)[O-])c2)C(=O)N(c2ccccc2)N(c2ccccc2)C1=O do in these assays?
Dicer inh: 2.2

What do the screens show for `CCOC(=O)c1nnn(-c2nonc2N)c1-c1cccs1`?
Dicer inh: -0.05

Results for OC1(c2ccc(F)cc2)Cc2ccccc2C2=NCCN21 (stereo unspecified) ?
Dicer inh: 5.6*

How did C=CCSc1nnc(-c2ccc(C(C)(C)C)cc2)n1C do in these assays?
Dicer inh: 30

How did CC1CN(c2ncnc3sc4c(c23)CCCC4)CC(C)O1 (stereo unspecified) do in these assays?
Dicer inh: 0.64

Results for Cc1cc(C)c(C#N)c(SC(C(=O)Nc2c(F)cccc2F)c2ccccc2)n1 (stereo unspecified) ?
Dicer inh: -1.5

What do the screens show for `Cc1ccc(-c2c(C#N)c(N)nc3c2CC(C)CC3)o1` (stereo unspecified)?
Dicer inh: 0

How did O=C(N=S1CCN(C(=O)c2ccc(Cl)cc2)CC1)c1ccc(Cl)cc1 do in these assays?
Dicer inh: -0.14

How did COC(=O)c1sc(N2CCCCC2)c(C#N)c1N do in these assays?
Dicer inh: 29*

Results for CCOC(=O)c1sc(-c2ccc(C)cc2)nc1O ?
Dicer inh: -0.32

How did CC(=O)c1ccc(Oc2ncc([N+](=O)[O-])s2)cc1 do in these assays?
Dicer inh: -0.7

How did CC(C)(C)c1ccc(Oc2ccc(NC(=O)Nc3ccccc3)cn2)cc1 do in these assays?
Dicer inh: -0.87

Results for COc1ccccc1Nc1nc(-c2c(C)nc3cc(C)ccn23)cs1 ?
Dicer inh: 4.6*

How did CCc1c(O)c2ccccc2n(-c2ccccc2)c1=O do in these assays?
Dicer inh: 2.8

What do the screens show for `Cc1ccc(-n2c(=O)[nH]c3sc(-c4ccccc4)cc3c2=O)cc1`?
Dicer inh: 3.2*

How did NNC(=O)c1cc2cc(OCc3ccccc3)ccc2[nH]1 do in these assays?
Dicer inh: -0.38

What do the screens show for `Cc1ccccc1C(Nc1ccccn1)c1ccc2cccnc2c1O` (stereo unspecified)?
Dicer inh: 5.7*
